The text below walks through data of PubChem BioAssay AID435019 (Southern Research Specialized Biocontainment Screening …, 2010).

The campaign covered roughly 2,300 compounds. About 1,200 (52%) were called active. The rule behind the calls is not given here. So high a share suggests a set chosen from earlier hits. The list shows a part of the results. Results with a measured potency or affinity are listed apart.

This test in a line: mammalian cell cytotoxicity, dose response, cytotoxicity control for M. tuberculosis inhibitor project (AID 435019).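 Note: 0% = background wells and 100% = vehicle-treated cells; lower values mean fewer viable cells so more cytotoxicity.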 To be noted: cytotoxicity counter-screen; series mostly up to 40 µM; viability: at the top concentration.
Take `CCOC(=O)COc1ccc2c(c1)C(=O)CC(C)(c1cccnc1)O2` (centres undefined): the “viability” value is 102% (inactive).
Consider `Nc1ccc2oc(-c3cccs3)nc2c1`, for which the “viability” value is 95.4% (inactive).
For the molecule `CCOC(=O)c1ccc(N=C(CC)c2c(O)n(C)c(=O)n(C)c2=O)cc1`, the “viability” value is 90.3% (inactive).
In the case of `COc1cc(C)ccc1OCCOc1c(C)cc(Cl)cc1Cl` it was 86.2% (inactive); in that of `C=CCc1cc(C)ccc1OCCCC(C(=O)OCC)C(=O)OCC`, 97.1% (inactive); in that of `C[Se]C[C@@H](N)C(=O)O`, 101% (inactive).
In the case of `Cc1nc2sccn2c1-c1nc(-c2cc3ccccc3o2)cs1` it was 86.8% (inactive).
For the molecule `Cc1ccc(NC(=O)COC(=O)CCc2c[nH]c3ccccc23)cc1[N+](=O)[O-]`, the “viability” value was 92.4% (inactive).
Then `C[C@@H]1CN([C@H](C)CO)C(=O)c2cc(NC(=O)Nc3ccc(C(F)(F)F)cc3)ccc2O[C@H]1CN(C)S(=O)(=O)c1cccs1`, with 91.9% (inactive); and `CCOC(=O)CSc1cc(=O)n(C)c2cc(Cl)ccc12`, with 96.9% (inactive).
Then `O=C(CSc1nc2ccccc2[nH]1)N1c2ccccc2Sc2ccccc21`, with 81.8% (inactive); and `O=c1cc(O)c2sc3nc(-c4cccnc4)cc(C(F)(F)F)c3c2[nH]1`, with 92.6% (inactive).
Then `CC(C)c1ccc(-c2nn(-c3ccccc3)cc2C(=O)NCC2CCCO2)cc1` (centres undefined), with 86.4% (inactive); and `COc1ccc(-c2cn3cc([N+](=O)[O-])ccc3n2)cc1OC`, with 96.1% (inactive); and `C=CCOc1ccc(/C=N/O)cc1Cl`, with 84.8% (inactive).
Consider `O=C(Nc1cccc(Cl)c1)N1CCN(C/C=C/c2ccccc2)CC1`, for which the “viability” value was 84.9% (inactive).
Then `Cc1ccc(/C=C/S(=O)(=O)NCC(=O)OCC(=O)Nc2c(F)cccc2F)cc1`, with 91.2% (inactive); and `CC1(C)c2cc(Cl)ccc2-n2c1cc(O)c(-c1ccccc1)c2=O`, with 88.4% (inactive).
Then `O=c1[nH]c(CSc2cccc[n+]2[O-])nc2ccccc12`, with 93.4% (inactive).
On to `O=C(OCc1ccccc1)/C(=C(\O)c1ccccc1Br)c1ccc(-c2ccccc2)cn1`, for which the “viability” value is 89.2% (inactive).
Then `CCCc1cc(=O)[nH]c(SCC(=O)N2CCCC2=O)n1`, with 95.3% (inactive).
As for `Cc1nc2ccc(OC(=O)c3ccccc3)cc2s1`, the “viability” value was 86.3% (inactive).
Then `Clc1ccc(-c2ccc(C=Nc3ccc(N4CCOCC4)cc3)o2)c(Cl)c1`, with 95.9% (inactive).
Take `O=C(CSc1nc2ccccc2nc1N1CCOCC1)N1CCN(c2ccccc2)CC1`: the “viability” value is 89.7% (inactive).
Then `CC(C)OC(=O)CSc1nc2ccccc2s1`, with 95.2% (inactive); and `C1=C(c2c[nH]c3ccccc23)CCNC1`, with 88.5% (inactive); and `COc1ccc(N2CN=C3SCC(=O)N3C2)cc1`, with 99.6% (inactive).
In the case of `CCn1nnc(-c2ccc(N)cc2)n1` it was 94.1% (inactive); in that of `Nc1ccc(CCc2ccc(N)cc2)cc1`, 93.5% (inactive); in that of `Cc1cc2cc(CNC(=O)NC3CCCCC3)ccc2[nH]1`, 89% (inactive).
Then `O=C(/C=C/c1ncc(C(F)(F)F)cc1Cl)OCc1ccccc1`, with 100% (inactive); and `Cc1ccc(-c2nnc(NCc3nc4ccccc4[nH]3)c3ccccc23)cc1S(=O)(=O)N1CCCCC1`, with 81.5% (inactive); and `Cc1ccc(NC(=O)COc2ccc(-n3ccnc3)cc2)cc1Cl`, with 98% (inactive).
As to `CCNCC(=O)N1c2ccccc2CCc2ccc(NC(=O)OC(C)C)cc21`, the “viability” value was 82.4% (inactive).
Then `CCc1c(C)sc(NC(=S)N2CCN(CC)CC2)c1C(=O)OC`, with 83.2% (inactive).
Then `COC(=O)c1c(NC(=O)C(=O)N2CCCC2)sc2c1CC(C)(C)OC2`, with 89.7% (inactive).
In the case of `Cc1ccc(N=Nc2c(C)[nH]n(C(N)=S)c2=O)cc1` it was 83.6% (inactive); in that of `O=C1NCCC/C1=N\Nc1ccc(Br)cc1`, 94.1% (inactive).
Take `COC(=O)CNC(=O)CSc1nc2sc(-c3ccccc3)cc2c(=O)n1-c1ccccc1`: the “viability” value is 90.4% (inactive).
Then `Cc1ccc(NC(=O)c2sccc2-n2cccc2)c(C)c1`, with 93.2% (inactive).
For `CCCCCCCCCCOC(=O)Cn1c(COc2ccc(Cl)cc2)[n+](C)c2ccccc21`, the “viability” value was 93.5% (inactive).
In the case of `Nc1nonc1C(=O)NCCNCc1c(OCc2ccccc2F)ccc2ccccc12` it was 94% (inactive).
Then `Cn1ccnc1C(O)c1cc(C(C)(C)C)c(O)c(C(C)(C)C)c1` (centres undefined), with 89% (inactive).
In the case of `C(=N\Nc1nc(-c2ccccc2)cs1)/c1ccncc1` it was 88.6% (inactive); in that of `Cc1cccc(NC(=O)CCSc2nnc(Cc3ccccc3)o2)c1`, 99.5% (inactive); in that of `COC(=O)c1cccc(OC(N)=O)c1`, 97.2% (inactive).
For `c1ccc(Cn2c3ccccc3c3nnc(SCCN4CCCCC4)nc32)cc1`, the “viability” value was 88.8% (inactive).
Then `CC(=O)c1c(C)n(C)c2ccc(OC(=O)c3ccc([N+](=O)[O-])cc3)cc12`, with 93.6% (inactive); and `COC(=O)CSc1ncnc2c1cnn2-c1ccc(C)cc1C`, with 97.7% (inactive); and `NC(=S)N/N=C/c1ccc(-c2ccccc2)o1`, with 95.2% (inactive).
Regarding `CCc1n[nH]c(=S)n1/N=C/c1ccc(-c2ccc(Br)cc2)o1`, the “viability” value was 85.9% (inactive).
In the case of `CCOC(=O)c1ccc(-c2c(-c3ccc4c(c3)OCO4)noc2C)cc1F` it was 85.7% (inactive); in that of `Cc1onc(-c2ccccc2Cl)c1C(=O)Oc1cccc2cccnc12`, 84.4% (inactive); in that of `O=c1c(C=Nc2ccc(Oc3ccccc3)cc2)c[nH]n1-c1cccc(Cl)n1`, 94.6% (inactive).
For `Cc1nc2scc(-c3cccs3)c2c(=O)n1-n1cccc1`, the “viability” value was 94.5% (inactive).
`O=C(O)/C=C/C(=O)Nc1ccc(-c2ccccc2)cc1`: the “viability” value is 102% (inactive).
In the case of `Cc1ccc(S(=O)(=O)CNC(=S)c2ccc3ccccc3c2)cc1` it was 87% (inactive); in that of `O=[N+]([O-])c1cc(C=Nc2ccc3ccccc3c2)ccc1Br`, 102% (inactive); in that of `Cc1ccc(N2CCN(C(=O)c3cn(CC4CCCCC4)nn3)C(C)C2)cc1` (centres undefined), 85.7% (inactive).
`O=c1c2ccccc2nc(/C=C/c2ccccc2)n1-c1ccc(O)cc1`: the “viability” value is 81.8% (inactive).
In the case of `CCCC1CCC(C(=O)Nn2c(C)nc3ccccc3c2=O)CC1` (centres undefined) it was 82.5% (inactive); in that of `Cc1ccc2[nH]c(C(=O)NN=C3CCCCC3)c(-c3ccccc3)c2c1`, 88.9% (inactive).
Regarding `CCc1cc(C(=O)Nc2ccc(C)cc2Br)cs1`, the “viability” value was 92.9% (inactive).
Then `C/C(=N\NC(=O)COc1ccc(C)cc1Br)c1cc([N+](=O)[O-])cs1`, with 91.1% (inactive).
Then `COc1ccccc1N1C(=O)NC(=O)/C(=C/c2ccc([N+](=O)[O-])s2)C1=O`, with 92.6% (inactive); and `Cc1cccc(CSc2nc3c(c(-c4cccs4)c2C#N)CN(C)CC3)c1`, with 95.7% (inactive).
In the case of `CCCCCCOc1ccc(/C=C/C(=O)N2CCOCC2)cc1OC`, the “viability” value was 87% (inactive).
As for `COc1cc(/C=N/NC(=O)COc2ccc(C)cc2)ccc1OC(=O)c1cccs1`, the “viability” value is 99.4% (inactive).
Then `CC[N+](C)(CC)CCCCOc1ccc2c(c1)C(=O)c1cc(OCCCC[N+](C)(CC)CC)ccc1-2`, with 98.3% (inactive).
Then `CCCOc1ccc(-c2cnc(SCC(N)=O)nc2N)cc1`, with 94.2% (inactive); and `O=C(/C=C/c1ccco1)Oc1ccc(C(=S)N2CCOCC2)cc1`, with 92.7% (inactive).
In the case of `COc1ccc(NC(=O)NC(C)C2CC3CCC2C3)cc1` (centres undefined) it was 88.8% (inactive); in that of `Nc1ccc(-c2nc3nc(N)nc(N)c3nc2-c2ccc(N)cc2)cc1`, 86.7% (inactive).
Regarding `CN1CCN(C(=O)/C=C/c2cn(-c3ccccc3)nc2-c2ccc3c(c2)OCCO3)CC1`, the “viability” value is 91.2% (inactive).
In the case of `Cc1ccc(C(=O)COC(=O)C2CC(=O)N(c3nc(-c4ccccc4)cs3)C2)cc1C` (centres undefined), the “viability” value is 87.5% (inactive).
As for `CCCCCCCCNC(=O)CCNC(=O)c1ccc(C(C)(C)C)cc1`, the “viability” value is 83.2% (inactive).
Then `CCCCCCCCCCCCCCCC(=O)NCCO`, with 98.4% (inactive).
Then `CCc1ccc(NC(=O)c2ccc(C3SCC(=O)N3CCc3ccccc3)cc2)cc1` (centres undefined), with 91.9% (inactive).
In the case of `O=C1N[C@@H](Cc2ccccc2)C(=O)N2[C@H]3Nc4ccccc4[C@@]3([C@]34C[C@H]5C(=O)N[C@@H](Cc6ccccc6)C(=O)N5[C@H]3Nc3ccccc34)C[C@@H]12`, the “viability” value was 86.8% (inactive).
Then `CCOC(=O)CSc1nc(C)c(C(=O)OCC)s1`, with 97.8% (inactive); and `Cc1cc(C2N=C(N)Nc3nc4ccccc4n32)c(C)n1-c1ccccc1Cl` (centres undefined), with 90.1% (inactive); and `CN1OC(COC(=O)c2ccc(Cl)cc2Cl)CC1c1ccccc1` (centres undefined), with 94.3% (inactive).
Then `CCC(C)Nc1nc2c(C)cccn2c(=O)c1C=Nc1ccc(OC)cc1` (centres undefined), with 91.5% (inactive).
Then `CC(=O)O[C@H]1C[C@@]2(C)[C@@H](C[C@@H](O)[C@H]3[C@@]4(C)CC[C@@H](O)[C@@H](C)[C@@H]4CC[C@@]32C)/C1=C(\CCC=C(C)C)C(=O)O`, with 99.3% (inactive).
For the molecule `CN(CCCC1CCCC1)C(=O)CCc1nnc(-c2ccccc2)o1`, the “viability” value is 83.9% (inactive).
Then `O=C(Nc1ccc2nsnc2c1)NC1CCCCC1`, with 104% (inactive); and `COC(=O)c1ccc(-c2ncc(-c3cccc4ccccc34)o2)cc1`, with 95.6% (inactive); and `COc1cc(C)c(/C=C/C(C)=C/C=C/C(C)=C/C(=O)O)c(C)c1C`, with 88.1% (inactive).
Then `CC1(C)OC(=O)C(=NNc2ccc(Cl)cc2)C(=O)O1`, with 94.5% (inactive); and `Cc1ccc(NC(=O)c2cnc(SCC(=O)NCC3CCCO3)n(C)c2=O)cc1C` (centres undefined), with 90.9% (inactive); and `CCn1c(SCC(=O)OC2CCCCC2)nc2ccccc2c1=O`, with 95.4% (inactive).
`Cn1c(CNc2nc(-c3ccccc3)cs2)nnc1SCC(=O)OC1CCCCC1`: the “viability” value was 101% (inactive).
Then `CCOc1ccc(NC(=S)Nc2cc(-c3ccccc3)[nH]n2)cc1`, with 86.4% (inactive).
For the molecule `CCCc1ccc(NC(=O)C2CCN(c3cnccn3)CC2)cc1`, the “viability” value was 95.8% (inactive).
Then `CCCc1ncc(CN2CCCC(C(=O)Nc3ccc(-c4cccc(OC)c4)cc3)C2)cn1` (centres undefined), with 81.7% (inactive).
Turning to `Cc1ccc(C)c(N2CCN(C(=O)c3ccc4nc(N5CCOCC5)sc4c3)CC2)c1`, the “viability” value is 84.8% (inactive).
`Cc1cc(C)c2nc(N3CCCC(C(=O)N4CCN(c5ncccn5)CC4)C3)sc2c1` (centres undefined): the “viability” value was 82.1% (inactive).
In the case of `C[C@]12CCC(=O)C[C@@H]1CC[C@@H]1[C@@H]2CC[C@]2(C)C=CC[C@@H]12` it was 92.2% (inactive).
Then `NC(=O)N1CCC2(CC1)NC(=O)N(c1ccccc1)N2`, with 91.9% (inactive); and `Cc1cc(C)nc(-n2nc(C)cc2NC(=O)CN2CCC(C)CC2)n1`, with 91.8% (inactive); and `O=C(c1cc2cc(F)ccc2[nH]1)N(Cc1cccnc1)CC1CCCN(C2CCCCC2)C1` (centres undefined), with 84.5% (inactive).
In the case of `CC1(CCc2ccccc2)NC(=S)N(c2ccc(Cl)cc2)N1` (centres undefined) it was 89.4% (inactive); in that of `COC(=O)CSc1nnc(CNc2ccc(Cl)cc2)n1-c1ccccc1`, 94.6% (inactive).
On to `O=C(C[n+]1ccc(C(=O)N/N=C/c2ccc(O)cc2)cc1)c1ccccc1`, for which the “viability” value was 103% (inactive).
On to `Nc1cc([N+](=O)[O-])cc2oc(-c3ccccc3)cc12`, for which the “viability” value is 83.1% (inactive).
Then `COc1ccccc1-n1cc2c([N+](=O)[O-])cc([N+](=O)[O-])cc2n1`, with 103% (inactive); and `CCCCNc1nc(N(C)c2ccccc2)nc(-n2ccnc2)n1`, with 85.3% (inactive); and `O=C(CSc1nc2cc(Cl)ccc2o1)c1cccs1`, with 96.2% (inactive).
In the case of `COC(=O)c1ccc(CSc2nc3cc(Cl)ccc3o2)cc1` it was 101% (inactive).
